# Results from PubChem BioAssay (EPA / NIEHS).
# Inconclusive results are not listed. Active and inactive are the calls of the source. The calls were made as follows: active = hit-call score of the fitted dose curve at least 0.9, where 1 is the maximum; inconclusive = response in the unintended direction; inactive = score below 0.9.
# Tested on: guinea pig Muscarinic, Peripheral (Mperiperal) Receptor, Non-selective Binding, gene 100379235
# Assay: NVS_GPCR_gMPeripheral_NonSelective: NovaScreen (NVS) G Protein-Coupled Receptor Assay for guinea pig Muscarinic, Peripheral (Mperiperal) Receptor, Non-selective Binding (AID 2283250)
# Description: NVS_GPCR_gMPeripheral_NonSelective is a biochemical, single-readout assay that uses extracted gene-proteins from Guinea pig bladder membranes in a tissue-based cell-free assay. Measurements were taken 1 hour after chemical dosing in a 48-well plate.NVS_GPCR_gMPeripheral_NonSelective is one of one assay component(s) measured or calculated from the NVS_GPCR_gMPeripheral_NonSelective assay. It is designed to make measurements of radioligand binding, a form of binding reporter, as detected with scintillation counting signals by Filter-based radiodetection technology.Data from the assay component NVS_GPCR_gMPeripheral_NonSelective was analyzed into 1 assay endpoint. This assay endpoint, NVS_GPCR_gMPeripheral_NonSelective, was analyzed in the positive analysis fitting direction relative to DMSO as the negative control and baseline of activity. Using a type of binding reporter, loss-of-signal activity can be used to understand changes in the binding as they relate to the gene Chrm3. Furthermore, this assay endpoint can be referred to as a primary readout, because the performed assay has only produced 1 assay endpoint. To generalize the intended target to other relatable targets, this assay endpoint is annotated to the gpcr intended target family, where the subfamily is rhodopsin-like receptor.
# Binding assays used specific radioligands (tritiated, iodinated) with non-radioactive competitive displacement ligands in agonist or antagonist protocols (as indicated) and various reference compounds and inhibitors to titrate specific binding to receptors and transporters. Most enzyme assays (CYPs, kinases, phosphatases, proteases, HDACs) used recombinant protein and specific substrates (fluorescence mostly, some colorimetric and radioactive) and inhibitors, followed by a biochemical separation of substrate and product. All assays for the biochemical HTS were initially run in duplicate at a single concentration (10 uM for CYP450 assays and 25 uM for all others). Assay-chemical combinations meeting a pre-defined threshold (e.g., 30% inhibition and other criteria defined below) were then run in singleton concentration-response format with maximum concentration of 20 uM for CYPs and 50 uM for all others. Each assay was run with positive and negative controls, and concurrent controls on every plate. The follow-up (secondary) screen tested active chemical-pairs in concentration series, as well as a few additional assays not tested in the primary screen, some selected negative inactives, and several cases re-run in the concentration series for confirmatory purposes.
Structure (SMILES),AC50,outcome
NCc1cccc(C2CCN(C(=O)c3ccc(C#Cc4ccccc4F)o3)CC2)c1,9.09 µM (active),–
CCOC(=O)O[C@H](C)OC(=O)c1ccc2c(c1)cc(C(=O)NC1CCN(C(C)C)CC1)n2Cc1cc(-c2ccc(Cl)s2)on1,16.6 µM (active),–
COc1ccc2cc(S(=O)(=O)N[C@H](CC(=O)N[C@H](Cc3ccc(CN4[C@H](C)CCC[C@@H]4C)cc3)C(=O)N(C)C(C)C)c3ccc4c(c3)OCO4)ccc2c1,5.48 µM (active),–
O=C1c2ccccc2C(=O)N1CCc1noc(-c2ccc(CN3CCCCCC3)s2)n1,4.5 µM (active),–
CCN(CC)C(=O)c1cc(S(=O)(=O)Cc2ccccc2)c(N2CCC(c3ccccc3)CC2)cc1N(CC)CCN(C)C,12 µM (active),–
CN(C)C(=O)C1(N2CCCCC2)CCN(CC[C@@]2(c3ccc(Cl)c(Cl)c3)CN(C(=O)c3ccccc3)CCO2)CC1,8.87 µM (active),–
Clc1cc(Cl)c2c(c1)N=C1CCCCCN1C2,6.74 µM (active),–
c1ccc(C[n+]2cccc3ccccc32)cc1,8.25 µM (active),–
CN(C)c1ccc(C(=C2C=CC(=[N+](C)C)C=C2)c2ccc(N(C)C)cc2)cc1,5.05 µM (active),–
Cc1cc2c(cc1C(F)(F)F)N(C(=O)Nc1ccc(Oc3cccnc3C)nc1)CC2,–,inactive
COc1cc(C(=O)NC2CCN(C)CC2)ccc1Nc1ncc2c(n1)N(C1CCCC1)CC(F)(F)C(=O)N2C,9.85 µM (active),–
Cc1occc1C(=O)Nc1ccc(C(=O)N2CCC(F)(F)/C(=C\C(=O)N3CCC(N4CCCCC4)CC3)c3ccccc32)cc1,5.65 µM (active),–
CCCCCCCCCCCC[N+](C)(C)C,4.49 µM (active),–
